Sampled rows, rich in hits. Any-hit rate of the full collection: about 1.8%.
HTT aggregate – reduces HttQ103-GFP aggregates in PC12 cells. actives 1.1% (n = 220,000). Potency, µM (doses to about 46.1 µM), most hits filed as inhibitors. AID 1688. PC12 HttQ103-GFP aggregates, Acumen cytometry, 40 h; also: nearly all actives have a fitted effect of over 60% in size
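Read-out: GFP aggregate count by laser scanning cytometer (488 nm excitation, 500-530 nm emission, 1–25 µm objects >6 SD above background). Cells: PC12, inducible HTTex1-Q103-GFP, 100 nM tebufenozide; compounds titrated.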
JMJD2E inh – inhibitors of human JMJD2E histone demethylase | JMJD2E catalytic domain, FDH-coupled NADH fluorescence (FDH is formaldehyde dehydrogenase) | actives 1.6% (n = 230,000) | Potency, µM (top dose mostly 57.1 µM), most hits filed as inhibitors | B2RXH2 | AID 2147; active = well fitted inhibition curve with a large enough effect, not every such curve was filed as active; inconclusive = small, poorly fitted or top-dose-only effect, or another doubt; inactive = no such curve, though single readings can be large or run the other way; also: nearly all actives have a fitted effect of over 50% in size
L3MBTL1 inh – inhibitors of human L3MBTL1. Q9Y468. AlphaScreen L3MBTL1–H3K9me1 peptide binding. Potency, µM (highest dose often 57.1 µM), hits mostly inhibitors. actives 0.66% (n = 230,000). AID 485360; also: nearly all actives have a fitted effect of over 60% in size
Target sequence (Q9Y468 whole entry, looked up): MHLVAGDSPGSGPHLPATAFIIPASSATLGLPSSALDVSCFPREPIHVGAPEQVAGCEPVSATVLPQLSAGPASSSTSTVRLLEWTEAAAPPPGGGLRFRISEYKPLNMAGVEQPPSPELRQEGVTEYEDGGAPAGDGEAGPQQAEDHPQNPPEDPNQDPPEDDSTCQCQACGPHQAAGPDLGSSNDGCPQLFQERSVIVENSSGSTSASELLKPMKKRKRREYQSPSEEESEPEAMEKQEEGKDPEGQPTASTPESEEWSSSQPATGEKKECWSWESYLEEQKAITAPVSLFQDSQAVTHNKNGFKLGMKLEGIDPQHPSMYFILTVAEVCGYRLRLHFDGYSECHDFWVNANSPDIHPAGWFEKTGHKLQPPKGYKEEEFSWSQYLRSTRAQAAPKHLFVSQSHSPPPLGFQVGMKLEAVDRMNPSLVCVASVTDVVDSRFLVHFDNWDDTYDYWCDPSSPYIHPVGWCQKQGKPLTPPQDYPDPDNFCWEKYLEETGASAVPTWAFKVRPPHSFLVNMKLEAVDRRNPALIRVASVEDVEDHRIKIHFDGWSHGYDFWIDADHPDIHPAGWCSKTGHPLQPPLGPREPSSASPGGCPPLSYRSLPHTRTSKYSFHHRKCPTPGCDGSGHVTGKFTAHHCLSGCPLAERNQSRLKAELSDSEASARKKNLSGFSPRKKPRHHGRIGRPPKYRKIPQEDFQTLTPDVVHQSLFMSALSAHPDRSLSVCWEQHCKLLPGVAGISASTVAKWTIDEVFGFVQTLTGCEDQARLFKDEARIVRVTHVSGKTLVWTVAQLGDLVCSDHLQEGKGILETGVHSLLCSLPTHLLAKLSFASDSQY
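AlphaScreen assay: L3MBTL1 (50 nM final) was preincubated 30 min at room temperature with biotinylated H3(1-15)K9me1 peptide (75 nM final), then 30 min with library compounds; streptavidin donor and nickel chelate acceptor beads (10 ug/mL final) added, 30 min dark.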
HTT cytoprotect – protects HTT-Q103 PC12 cells, measured by ATP; AID 1471; actives 0.14% (n = 230,000); Potency, µM (series often up to 56.4 µM), usual class: activators; PC12 HTT-Q103 induced, cytoprotection, ATP luminescence, 40 h; also: nearly all actives have a fitted effect of over 45% in size
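Quantitative HTS on tebufenozide-induced (100 nM) PC12 cells expressing HTTQ103 exon 1–GFP; compounds tested as a concentration series; survival measured via cellular ATP.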
Each line names hits and unclear results; the compound was inactive in the other large screens; ! = repeats disagree. Unless noted, calls follow the shape of the dose curve; as a rule, active = well fitted curve in the direction sought with a large enough effect; inconclusive = small, poorly fitted or top-dose-only effect, or another doubt; inactive = no such curve, though single readings can be large; an effect the other way counts as inactive or inconclusive.

O=C(c1cccc(F)c1)N1CCC2(CC1)CN(c1ncccn1)C2	none (no result: HTT aggregate, JMJD2E inh, L3MBTL1 inh)
Cc1nc(NC(=O)C2CC2)sc1C(=O)Nc1ccccc1	none (no result: HTT aggregate, JMJD2E inh, HTT cytoprotect)
O=C(C1CCCN(S(=O)(=O)c2cccc3nonc23)C1)N1CCC(Cc2ccccc2)CC1 (stereo not drawn)	HTT aggregate 35µM (no result: L3MBTL1 inh)
CCN1CCN(C2=CC3=CC(=C(C#N)C#N)CCC3CC2)CC1 (stereo not drawn)	HTT aggregate 2.82µM, JMJD2E inh inconclusive (no result: L3MBTL1 inh, HTT cytoprotect)
Cc1ccc(-n2nc(C)c3c2OC(N)=C(C#N)C3c2ccoc2)cc1 (stereo not drawn)	JMJD2E inh 10µM, L3MBTL1 inh inconclusive
O=C(CSc1ncn[nH]1)Nc1nc(-c2ccccc2)ns1	HTT aggregate 22µM
C/C=C\C1=C(CO)C(=O)[C@@H]2OC2C1=O (stereo partly drawn)	none (no result: HTT aggregate, JMJD2E inh, L3MBTL1 inh)
Cc1nc2nc(-c3ccccc3)cn2nc1C	JMJD2E inh inconclusive (no result: L3MBTL1 inh)
O=c1[nH]ncn1-c1ccccc1C(F)(F)F	none
COc1ccccc1-c1nc2s/c(=C\c3cccs3)c(=O)n2n1	JMJD2E inh inconclusive (no result: L3MBTL1 inh)
CCN1C(=O)/C(=C2\SC(=S)N(NC(=O)c3ccccc3O)C2=O)c2ccccc21	JMJD2E inh 25µM, L3MBTL1 inh inconclusive
CCN(CC)c1ccc(NC(=O)C2CC(=O)N(Cc3ccccc3)C2)cc1 (stereo not drawn)	HTT aggregate inconclusive, L3MBTL1 inh 32µM
COc1cccc(/C=N/Nc2ncnc3scc(-c4ccccc4)c23)c1O	HTT aggregate 8.9µM, JMJD2E inh 14µM, L3MBTL1 inh 32µM (no result: HTT cytoprotect)
CNc1ccc(Br)cc(C(=O)/C=C/c2cccc(OC)c2OC)c1=O	HTT aggregate inconclusive, JMJD2E inh 28µM, L3MBTL1 inh inconclusive
O=C(O)C1Nc2c(O)cc(Cl)c([N+](=O)[O-])c2C2C=CCC12 (stereo not drawn)	JMJD2E inh 7.94µM, L3MBTL1 inh 0.316µM
CC(C)(C)c1ccc(-n2nc(C#N)c(Cl)cc2=O)cc1	HTT aggregate 5.01µM, JMJD2E inh inconclusive (no result: L3MBTL1 inh)
Cc1[nH]n(-c2ccccc2)c(=S)c1C=Nc1cccc([N+](=O)[O-])c1	JMJD2E inh 5.62µM
COc1ccc(/C=C(\C#N)C(N)=O)cc1OC	none (no result: HTT aggregate, JMJD2E inh, L3MBTL1 inh)
N=c1n(Cc2ccc(Cl)cc2)c2ccccc2n1CC(O)COc1ccccc1 (stereo not drawn)	HTT aggregate 14µM
Oc1cccc(/C=N/N(Cc2ccccc2)c2ccccc2)c1	none
CC(C)(C)C(=O)/C=c1\[nH]c(=O)/c(=C\c2ccc(F)cc2)s1	none (no result: L3MBTL1 inh)
Cc1ccc(/C=C2/C(=O)C3(C)CCC2C3(C)C)cc1 (stereo not drawn)	none (no result: JMJD2E inh, L3MBTL1 inh)
CC[n+]1c(/C=C(\C)Nc2ccccc2)sc2ccccc21	none
CCNc1ncc2nc(-c3cccc(C#N)c3)c(=O)n(C)c2n1	none (no result: HTT aggregate, JMJD2E inh, L3MBTL1 inh)
CN(c1cccc(NC(=O)c2ccc(N(C)S(=O)(=O)c3ccccc3)cc2)c1)S(C)(=O)=O	HTT aggregate inconclusive
COc1cc2c(cc1OC)C1C(=O)c3c(cc4c(c3O)C=CC(C)(C)O4)OC1CO2 (stereo not drawn)	none (no result: HTT aggregate, L3MBTL1 inh, HTT cytoprotect)
Cc1ccc(C)c(N(CC(=O)NC2CCCC2)C(=O)c2oc(C(C)(C)C)cc2C)c1	HTT aggregate 25µM
C=CCN1C=C2C(=O)C(C)(OC(=O)CCC(=O)OC)C(=O)C(Br)=C2C=C1c1ccc(OC)cc1 (stereo not drawn)	JMJD2E inh 7.9µM (no result: L3MBTL1 inh)
C=CC[C@](C)(Nc1ccc(OC)cc1)C(=O)OCC	HTT cytoprotect inconclusive (no result: HTT aggregate, L3MBTL1 inh)
CCN(c1ccccc1)c1cc(NC)[n+](C)c(C)n1	none (no result: HTT aggregate, L3MBTL1 inh)
O=C(O)c1ccc(Nc2nc(-c3cc4ccccc4oc3=O)cs2)cc1O	JMJD2E inh 20µM, L3MBTL1 inh inconclusive
O=c1c(O)cc(C2Oc3cc(O)cc(O)c3CC2O)cc2c(C3Oc4cc(O)cc(O)c4CC3O)cc(O)c(O)c12 (stereo not drawn)	JMJD2E inh 25µM (no result: HTT aggregate, L3MBTL1 inh, HTT cytoprotect)
Cc1ccc2[nH]c(=O)c(CN(Cc3nnnn3Cc3ccccc3)C3CCCC3)cc2c1	HTT aggregate 0.89µM, JMJD2E inh inconclusive
O=C(NC1CC1)c1cc2c(s1)-c1ccccc1OC2	HTT aggregate 6.3µM, JMJD2E inh inconclusive (no result: L3MBTL1 inh)
O=c1c2ccccc2sn1-c1cc(S(=O)(=O)N2CCOCC2)ccc1N1CCOCC1	HTT aggregate inconclusive, JMJD2E inh 8.9µM
Oc1ccccc1/C=N/Nc1nccnc1Cl	HTT aggregate inconclusive, JMJD2E inh 25µM (no result: L3MBTL1 inh)
COCC(=O)N1CCc2nc(COc3ccccc3)c3c(c2C1)CO[C@@H](C)C3	none (no result: HTT aggregate, L3MBTL1 inh)
Cc1ccc(-n2nc(C)c3c2OC(N)=C(C#N)C3c2ccco2)cc1 (stereo not drawn)	L3MBTL1 inh inconclusive
CC(C)Nc1ncnc2c1cnn2-c1ccc(Cl)cc1	HTT aggregate 22µM, JMJD2E inh inconclusive
N#CC(C#N)=NNc1ccc(S(=O)(=O)N2CCCCC2)cc1	HTT aggregate 20µM
CCCc1c(OCCCOc2ccc(OCC(=O)O)cc2)ccc(CC=O)c1O	none (no result: HTT aggregate, L3MBTL1 inh)
O=c1[nH][nH]c(=S)n1-c1ccccc1C(F)(F)F	JMJD2E inh 6.31µM
COc1ccc(-n2c(-c3ccc(Br)cc3)c[n+]3c2SC(C)C3)cc1 (stereo not drawn)	HTT aggregate 10µM (no result: HTT cytoprotect)
COc1ccc2[nH]cc(CCNc3ccnc(-c4ccc(C(=O)N(C)C)cc4)n3)c2c1	none (no result: HTT aggregate, JMJD2E inh, L3MBTL1 inh)
COCCCCCCCCCCCC(=O)O	none (no result: HTT aggregate, L3MBTL1 inh)
NC(=O)c1ccc(-n2nnnc2SCC(=O)c2ccc(O)c(O)c2)cc1	JMJD2E inh 0.71µM, L3MBTL1 inh inconclusive
FC(F)Sc1ccc(NC(=S)NC(c2ccccc2)c2ccccc2)cc1	HTT aggregate 13µM (no result: L3MBTL1 inh)
CC1=NN(c2ccc([N+](=O)[O-])cc2)C(=O)C1[N+](=O)[O-] (stereo not drawn)	none (no result: HTT aggregate, L3MBTL1 inh)
Cc1ccc2[nH]c3c(N4CCCCCC4)ncnc3c2c1	HTT aggregate 8.9µM, JMJD2E inh inconclusive
O=C(O)/C=C/c1ccc2noc(-c3ccccc3)c2c1	HTT aggregate 4µM
O=c1c2c3nc4ccccc4nc3n(/N=C/c3cccs3)c2ncn1-c1ccccc1	HTT aggregate 1.78µM (no result: L3MBTL1 inh)
O=C/C=C/c1ccc(O)cc1	JMJD2E inh 28µM (no result: HTT aggregate, L3MBTL1 inh, HTT cytoprotect)
CO[C@@H]1COC(=O)[C@H](COCc2ccccc2)NC(=O)C/C=C\[C@@H](C)[C@H](OC)COC(=O)[C@@H](C)NC(=O)C/C=C\[C@H]1C	none (no result: HTT aggregate, JMJD2E inh, L3MBTL1 inh)
CC(C)(C)c1ccc(-c2nnc(SCCC#N)n2C2CCCC2)cc1	HTT aggregate 11µM
O=C(CN1CCCc2ccccc21)N/N=C/c1ccc(O)cc1O	HTT aggregate inconclusive, JMJD2E inh 25µM
Cc1c(O)ccoc1=O	JMJD2E inh inconclusive
COc1ccccc1OC(C)C(=O)Nc1nc(-c2ccc(S(=O)(=O)N3CCOCC3)cc2)cs1 (stereo not drawn)	JMJD2E inh inconclusive
O=S(=O)(Nc1cccc2ncccc12)c1cccs1	HTT aggregate 13µM
CN(C)c1ncc2nc(CCc3ccccc3)c(=O)n(Cc3ccc(F)cc3)c2n1	none (no result: HTT aggregate, JMJD2E inh, L3MBTL1 inh)
S=c1[nH]nc(Nc2cccc3ccccc23)s1	JMJD2E inh 25µM
CO[C@H]1COC(=O)C/C=C\[C@H](C)[C@@H](NS(=O)(=O)c2ccc(C)cc2)COC(=O)CCC[C@@H]1C	none (no result: HTT aggregate, JMJD2E inh, L3MBTL1 inh)
